For some of these results: Results with a measured potency or affinity are listed apart. Activity calls are given as the source filed them. Unless noted, no rule for the calls is given here.
Columns and labels:
[1] = antimalarial activity against Dd2 strain (AID 2302;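 active = growth inhibition above 50% at the single 2 µM test dose, taken to imply half-maximal potency below 2 µM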;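 also: 0% = DMSO untreated growth and 100% = chloroquine plus artemisinin killed control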); settings: P. falciparum Dd2 in RBCs, LDH growth readout, 72 h; at 2 µM; stronger effect = higher value
[2] = human hepatoma cell viability loss – ATP luminescence, cytotoxicity control for P. falciparum antimalarial project, primary screen (AID 2303;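 active = inhibition above 50%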;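 also: 0% = DMSO wells and 100% = digitonin-killed cells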); settings: HepG2 viability, 24-48 h, at 10 µM, stronger effect = higher value
[3] = target: L-lactate dehydrogenase (Plasmodium falciparum (isolate CDC / Honduras)) (UniProt Q27743); test: PfLDH activity inhibition – cell lysate, 3D7 strain, counter-screen for P. falciparum growth inhibition project (AID 2304);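 also: 0% = vehicle and 100% = reference inhibitor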; settings: P. falciparum 3D7 crude extract, LDH APAD/NBT absorbance; at 2 µM; stronger effect = higher value
[4] = inhibition of 3D7 malaria parasite growth – strain 3D7 (AID 2306);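 also: 0% = DMSO wells and 100% = chloroquine plus artemisinin control wells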; settings: P. falciparum 3D7 erythrocytic growth, LDH absorbance, 72 h; at 2 µM; stronger effect = higher value
[5] = target: Calcium-dependent protein kinase 1 (Plasmodium falciparum (isolate 3D7)) (UniProt P62344); test: PfCDPK1 kinase inhibitors, biochemical, TCAMS library (AID 1159585; cut-off not given, nearly all actives have IC50 up to about 0.98 µM;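 also: inhibitors leave more ATP so luminescence rises with inhibition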); settings: recombinant PfCDPK1, Kinase-Glo ATP depletion luminescence
[6] = target: Plasmodium falciparum protein kinase 6 (PK6, PF3D7_1337100) (UniProt Q8IDW1); test: PfPK6 kinase inhibitors, biochemical, TCAMS library (AID 1159586); settings: recombinant PfPK6, Kinase-Glo ATP depletion luminescence
[7] = target: Protein kinase 7 (PK7), Plasmodium falciparum 3D7 (PF3D7_0213400) (UniProt Q7YTF7); test: inhibition of Plasmodium PK7 catalytic activity – biochemical, TCAMS antimalarial set, Kinase-Glo luminescence (AID 1159587); settings: recombinant PfPK7, Kinase-Glo ATP depletion luminescence
[8] = target: Calcium-dependent protein kinase 4 (Plasmodium falciparum (isolate 3D7)) (UniProt Q8IBS5); test: PfCDPK4 kinase inhibitors, biochemical, TCAMS library (AID 1159588; cut-off not given, nearly all actives have IC50 up to about 0.91 µM); settings: recombinant PfCDPK4, Kinase-Glo ATP depletion luminescence
Chain of Calcium-dependent protein kinase 4 (Plasmodium falciparum (isolate 3D7)) (Q8IBS5 whole entry, looked up): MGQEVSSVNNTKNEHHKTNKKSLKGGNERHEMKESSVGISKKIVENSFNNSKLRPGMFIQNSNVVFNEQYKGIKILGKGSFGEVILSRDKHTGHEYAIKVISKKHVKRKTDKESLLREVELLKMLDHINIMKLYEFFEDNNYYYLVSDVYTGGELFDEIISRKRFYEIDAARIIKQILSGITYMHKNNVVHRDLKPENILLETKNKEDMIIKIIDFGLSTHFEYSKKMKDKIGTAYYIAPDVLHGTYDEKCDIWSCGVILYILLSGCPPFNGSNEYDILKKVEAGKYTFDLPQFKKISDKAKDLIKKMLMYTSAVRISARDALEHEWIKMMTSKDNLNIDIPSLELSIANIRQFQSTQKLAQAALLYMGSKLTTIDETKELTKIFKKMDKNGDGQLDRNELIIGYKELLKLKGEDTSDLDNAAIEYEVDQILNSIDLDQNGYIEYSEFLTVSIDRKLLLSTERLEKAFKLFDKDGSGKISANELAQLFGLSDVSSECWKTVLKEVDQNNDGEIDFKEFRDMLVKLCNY

Chain of L-lactate dehydrogenase (Plasmodium falciparum (isolate CDC / Honduras)) (Q27743 whole entry, looked up): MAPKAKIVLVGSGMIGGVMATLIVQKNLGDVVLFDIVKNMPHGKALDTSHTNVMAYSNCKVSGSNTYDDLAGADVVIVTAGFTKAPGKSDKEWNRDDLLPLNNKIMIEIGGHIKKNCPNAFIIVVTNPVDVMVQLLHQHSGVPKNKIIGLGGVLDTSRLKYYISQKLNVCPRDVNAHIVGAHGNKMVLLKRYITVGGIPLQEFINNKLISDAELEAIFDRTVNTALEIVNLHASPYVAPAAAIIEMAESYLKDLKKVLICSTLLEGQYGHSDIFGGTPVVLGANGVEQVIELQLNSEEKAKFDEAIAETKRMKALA
Chain of Protein kinase 7 (PK7), Plasmodium falciparum 3D7 (PF3D7_0213400) (Q7YTF7 1-343): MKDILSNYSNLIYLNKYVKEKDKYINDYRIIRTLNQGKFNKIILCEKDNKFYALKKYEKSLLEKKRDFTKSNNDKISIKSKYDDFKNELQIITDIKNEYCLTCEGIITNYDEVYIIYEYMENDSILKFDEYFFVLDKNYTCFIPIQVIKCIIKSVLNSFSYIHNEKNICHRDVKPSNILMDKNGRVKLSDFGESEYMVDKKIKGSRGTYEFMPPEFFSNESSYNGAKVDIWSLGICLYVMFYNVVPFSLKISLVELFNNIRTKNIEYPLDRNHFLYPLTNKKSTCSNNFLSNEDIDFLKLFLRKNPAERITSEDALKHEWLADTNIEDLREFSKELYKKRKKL
Chain of Calcium-dependent protein kinase 1 (Plasmodium falciparum (isolate 3D7)) (P62344 whole entry, looked up): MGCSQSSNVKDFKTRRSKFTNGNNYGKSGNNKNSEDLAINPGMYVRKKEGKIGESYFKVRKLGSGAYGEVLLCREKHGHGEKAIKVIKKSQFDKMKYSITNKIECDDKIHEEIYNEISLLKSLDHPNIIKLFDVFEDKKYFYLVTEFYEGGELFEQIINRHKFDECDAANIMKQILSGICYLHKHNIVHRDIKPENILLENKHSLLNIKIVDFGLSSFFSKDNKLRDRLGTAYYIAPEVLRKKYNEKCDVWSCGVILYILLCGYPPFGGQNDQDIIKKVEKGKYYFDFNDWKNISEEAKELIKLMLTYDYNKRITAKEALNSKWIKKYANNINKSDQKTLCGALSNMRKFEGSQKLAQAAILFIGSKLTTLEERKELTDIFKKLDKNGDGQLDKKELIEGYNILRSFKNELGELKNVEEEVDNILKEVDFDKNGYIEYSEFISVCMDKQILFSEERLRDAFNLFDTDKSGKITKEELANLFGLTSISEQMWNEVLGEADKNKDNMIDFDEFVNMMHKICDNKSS
Chain of Plasmodium falciparum protein kinase 6 (PK6, PF3D7_1337100) (Q8IDW1 1-305): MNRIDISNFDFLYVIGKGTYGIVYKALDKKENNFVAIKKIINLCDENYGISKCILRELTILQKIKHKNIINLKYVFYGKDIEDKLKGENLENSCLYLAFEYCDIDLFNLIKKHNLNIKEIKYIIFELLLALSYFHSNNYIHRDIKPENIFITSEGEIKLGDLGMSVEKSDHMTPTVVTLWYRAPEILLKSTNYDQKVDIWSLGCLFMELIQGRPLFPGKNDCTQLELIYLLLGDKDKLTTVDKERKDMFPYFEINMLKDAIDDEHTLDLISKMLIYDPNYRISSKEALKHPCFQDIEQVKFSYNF

COc1ccc(C(=O)N2CCC(CN3CCOC(c4ccccc4)(c4ccccc4)C3)CC2)cc1
active: growth inhibition [1] 96% | growth inhibition [4] 95%
inactive: inhibition [2] 19% | inhibition [3] 5% | outcome [5] | outcome [6] | outcome [7] | outcome [8]

c1ccc(-c2nc(NC3CCCCC3)cc(C3CC3)n2)nc1
inactive: inhibition [2] 35% | inhibition [3] 2% | outcome [5] | outcome [6] | outcome [7] | outcome [8]
active: growth inhibition [1] 76% | growth inhibition [4] 97%

CON(C)C(=O)[C@@H](CCCCNC(=O)OCc1ccccc1)NC(=O)OC(C)(C)C
active: growth inhibition [4] 98%
inactive: growth inhibition [1] -1% | inhibition [2] 5% | inhibition [3] -4% | outcome [5] | outcome [6] | outcome [7] | outcome [8]

NC1CCN(Cc2ccc(-c3cccc(-c4nc5ccccc5[nH]4)c3)cc2)C1 (stereo not drawn)
active: growth inhibition [4] 98%
inactive: growth inhibition [1] -3% | inhibition [2] 19% | inhibition [3] 5% | outcome [5] | outcome [6] | outcome [7] | outcome [8]

Cc1ccc(/C=C/C(=O)NC2CCC(N3CCC(c4ccccc4C)CC3)CC2)cc1F (stereo not drawn)
active: inhibition [2] 51% | growth inhibition [4] 96%
inactive: growth inhibition [1] 18% | inhibition [3] 2% | outcome [5] | outcome [6] | outcome [7] | outcome [8]

CCCCc1ccc(C(=O)Nc2ccc3nc(N4CCN(CC)CC4)cc(C)c3c2)cc1
active: growth inhibition [4] 91%
inactive: growth inhibition [1] 13% | inhibition [2] 32% | inhibition [3] 4% | outcome [5] | outcome [6] | outcome [7] | outcome [8]

Cc1cccc2[nH]c(-c3ccc(-c4ccc(CN5CCCC5CN)cc4)cc3)nc12 (stereo not drawn)
active: growth inhibition [1] 65% | growth inhibition [4] 99%
inactive: inhibition [2] 28% | inhibition [3] 1% | outcome [5] | outcome [6] | outcome [7] | outcome [8]

CC1CC(NCCCNc2cc(=O)c3ccccc3[nH]2)c2cc(Cl)c(Cl)c(Cl)c21 (stereo not drawn)
inactive: inhibition [2] 0% | inhibition [3] 3% | outcome [5] | outcome [6] | outcome [7] | outcome [8]
active: growth inhibition [1] 69% | growth inhibition [4] 100%

O=C(c1ccc([N+](=O)[O-])o1)N1CCN(c2nc3c(Cl)cccc3s2)CC1
active: growth inhibition [1] 87% | growth inhibition [4] 91%
inactive: inhibition [2] -12% | inhibition [3] 6% | outcome [5] | outcome [6] | outcome [7] | outcome [8]

CCn1ncc2c(N3CCCC3=O)cc(C(=O)N[C@@H](Cc3ccccc3)[C@H](O)CNC(C)(C)c3cccc(C(F)(F)F)c3)cc21
inactive: inhibition [2] 10% | inhibition [3] 3% | outcome [5] | outcome [6] | outcome [7] | outcome [8]
active: growth inhibition [1] 99% | growth inhibition [4] 98%

Cc1cccc2[nH]c(-c3ccc(-c4cccc(CNCc5ccc(S(C)(=O)=O)cc5)c4)s3)nc12
inactive: inhibition [2] 31% | inhibition [3] -3% | outcome [5] | outcome [6] | outcome [7] | outcome [8]
active: growth inhibition [1] 91% | growth inhibition [4] 100%

Cc1ccc(O)cc1Nc1ccnc2cc(-c3csc(CNCCN4CCOCC4)n3)ccc12
active: growth inhibition [1] 99% | growth inhibition [4] 101%
inactive: inhibition [2] 6% | inhibition [3] -3% | outcome [5] | outcome [6] | outcome [7] | outcome [8]

COCCNCc1ccc(-c2ccc3c(Nc4ccc(Cl)cc4F)ccnc3c2)o1
inactive: inhibition [2] 15% | inhibition [3] -2% | outcome [5] | outcome [6] | outcome [7] | outcome [8]
active: growth inhibition [1] 100% | growth inhibition [4] 100%

Cc1ccc(F)c(OCC2CCCN(c3ccc(C(=O)NC4CC4)cn3)C2)c1 (stereo not drawn)
inactive: inhibition [2] 3% | inhibition [3] -3% | outcome [5] | outcome [6] | outcome [7] | outcome [8]
active: growth inhibition [1] 94% | growth inhibition [4] 96%

O=C(CSc1nccn1Cc1ccco1)Nc1cc(C(F)(F)F)ccc1Cl
active: growth inhibition [1] 66% | growth inhibition [4] 91%
inactive: inhibition [2] 9% | inhibition [3] -4% | outcome [5] | outcome [6] | outcome [7] | outcome [8]

COc1ccc(Nc2c3ccc(Cl)cc3nc3ccc(OC)cc23)cc1
active: growth inhibition [1] 99% | growth inhibition [4] 94%
inactive: inhibition [2] 14% | inhibition [3] 3% | outcome [5] | outcome [6] | outcome [7] | outcome [8]

CC1(C)CCCN(C(=O)c2cccc(-n3nc(-c4ccc(Cl)cc4)cc3N)c2)C1
active: growth inhibition [1] 98% | growth inhibition [4] 101%
inactive: inhibition [2] 13% | inhibition [3] -2% | outcome [5] | outcome [6] | outcome [7] | outcome [8]

Nc1ccnc2ccc(NC(=O)CCCCCc3ccccc3)cc12
active: growth inhibition [4] 96%
inactive: growth inhibition [1] 30% | inhibition [2] 47% | inhibition [3] 3% | outcome [5] | outcome [6] | outcome [7] | outcome [8]

O=C(Nc1cccc(F)c1)NC1CCN(CCCCCNC(=O)[C@@H]2C[C@H]2c2ccc(Cl)c(Cl)c2)CC1
active: growth inhibition [4] 101%
inactive: growth inhibition [1] 12% | inhibition [2] 41% | inhibition [3] 4% | outcome [5] | outcome [6] | outcome [7] | outcome [8]

COc1ccccc1Cc1nc2ccccc2nc1SCC(=O)Nc1cccc(C(F)(F)F)c1
inactive: inhibition [2] 8% | inhibition [3] 0% | outcome [5] | outcome [6] | outcome [7] | outcome [8]
active: growth inhibition [1] 91% | growth inhibition [4] 97%

Cc1ccc(CN2CCC(C(=O)Nc3ccc(-c4cc5ccccc5[nH]4)cc3)CC2)o1
inactive: growth inhibition [1] 40% | inhibition [2] 19% | inhibition [3] 3% | outcome [5] | outcome [6] | outcome [7] | outcome [8]
active: growth inhibition [4] 92%

Nc1ncc(-c2ccc(F)cc2)c2ccc(-c3cccc(F)c3)cc12
inactive: inhibition [2] 34% | inhibition [3] 3% | outcome [5] | outcome [6] | outcome [7] | outcome [8]
active: growth inhibition [1] 89% | growth inhibition [4] 99%

COc1ccc2nc(Nc3nc(-c4ccccn4)cs3)sc2c1
active: growth inhibition [1] 94% | growth inhibition [4] 93%
inactive: inhibition [2] 40% | inhibition [3] 4% | outcome [5] | outcome [6] | outcome [7] | outcome [8]

CN(C)c1ccc(CN2CCC(NC(=O)c3ccc(-c4cccc(F)c4)s3)CC2)cc1
active: inhibition [2] 55% | growth inhibition [4] 91%
inactive: growth inhibition [1] 18% | inhibition [3] -1% | outcome [5] | outcome [6] | outcome [7] | outcome [8]

COc1cc(C(=O)NC2CCN(Cc3ccccc3)CC2)ccc1-c1nc2cc(Cl)c(Cl)cc2[nH]1
active: growth inhibition [1] 100% | growth inhibition [4] 103%
inactive: inhibition [2] 14% | inhibition [3] 4% | outcome [5] | outcome [6] | outcome [7] | outcome [8]

COc1ccc(-c2ccc(NC(=O)c3cccc(F)c3)cc2)cc1CNC(C)C
active: growth inhibition [4] 97%
inactive: growth inhibition [1] 14% | inhibition [2] 17% | inhibition [3] -2% | outcome [5] | outcome [6] | outcome [7] | outcome [8]

CCc1c(CCNCCCCCCNCc2ccc3c(c2CC)OCO3)ccc(OC)c1OC
inactive: growth inhibition [1] 19% | inhibition [2] 38% | inhibition [3] 6% | outcome [5] | outcome [6] | outcome [7] | outcome [8]
active: growth inhibition [4] 100%

O=C(Nc1ccc(Cn2ncc(N3CCCNCC3)c(Cl)c2=O)cc1)Nc1cc(Cl)cc(Cl)c1
inactive: growth inhibition [1] 17% | inhibition [2] 3% | inhibition [3] 3% | outcome [5] | outcome [6] | outcome [7] | outcome [8]
active: growth inhibition [4] 91%

CCCCCCNC(=O)C1Cc2c([nH]c3ccc(F)cc23)C2(CCN(Cc3ccccc3)CC2)N1 (stereo not drawn)
active: growth inhibition [4] 97%
inactive: growth inhibition [1] 39% | inhibition [2] 11% | inhibition [3] -1% | outcome [5] | outcome [6] | outcome [7] | outcome [8]

COc1ccc(C2CCC(NCCCCNC(=O)c3ccc(NC(=O)c4ccc(Cl)cc4)cc3)CC2)cc1 (stereo not drawn)
active: growth inhibition [4] 99%
inactive: growth inhibition [1] 7% | inhibition [2] 23% | inhibition [3] -6% | outcome [5] | outcome [6] | outcome [7] | outcome [8]

CCOc1cc(C)ccc1C1CCN(CCCCNC(=O)c2coc(-c3ccc(Cl)cc3)c2)CC1
inactive: growth inhibition [1] 30% | inhibition [2] 34% | inhibition [3] -3% | outcome [5] | outcome [6] | outcome [7] | outcome [8]
active: growth inhibition [4] 92%

O=C(CC(c1ccccc1)c1ccccc1O)N1CCOCC1 (stereo not drawn)
inactive: growth inhibition [1] 5% | inhibition [2] 30% | inhibition [3] 0% | outcome [5] | outcome [6] | outcome [7] | outcome [8]
active: growth inhibition [4] 84%

CN(c1ccc(NC(=O)c2ccc(F)cc2)cc1)C1CCN(Cc2cccc(F)c2)C1 (stereo not drawn)
inactive: inhibition [2] 3% | inhibition [3] -2% | outcome [5] | outcome [6] | outcome [7] | outcome [8]
active: growth inhibition [1] 74% | growth inhibition [4] 81%

COCCNCc1nc(-c2ccc3c(Nc4ccc(Cl)cc4F)ccnc3c2)cs1
active: growth inhibition [1] 100% | growth inhibition [4] 101%
inactive: inhibition [2] -4% | inhibition [3] -1% | outcome [5] | outcome [6] | outcome [7] | outcome [8]

CC1CN(Cc2cccc(-c3ccc(-c4nc5ccccc5[nH]4)cc3)c2)CC(C)O1 (stereo not drawn)
active: growth inhibition [1] 88% | growth inhibition [4] 90%
inactive: inhibition [2] 37% | inhibition [3] -6% | outcome [5] | outcome [6] | outcome [7] | outcome [8]

O=c1cc(NCCCNCc2ccc(C(F)(F)F)c(F)c2)[nH]c2ccccc12
active: growth inhibition [4] 93%
inactive: growth inhibition [1] 26% | inhibition [2] 5% | inhibition [3] 4% | outcome [5] | outcome [6] | outcome [7] | outcome [8]

CN1CCN(c2ccnc3ccc(NC(=O)Nc4ccc5c(c4)CCC5=O)cc23)CC1
active: growth inhibition [1] 67% | growth inhibition [4] 100%
inactive: inhibition [2] 8% | inhibition [3] 0% | outcome [5] | outcome [6] | outcome [7] | outcome [8]

CCCc1nc2c(N3CCCN(C(=O)NC4CCCCC4)CC3)cccc2n1Cc1ccccn1
inactive: growth inhibition [1] 10% | inhibition [2] 10% | inhibition [3] 5% | outcome [5] | outcome [6] | outcome [7] | outcome [8]
active: growth inhibition [4] 89%

CCOC(=O)c1ccc(OCCOc2ccccc2)cc1
inactive: growth inhibition [1] -3% | inhibition [3] -1% | outcome [5] | outcome [6] | outcome [7] | outcome [8]
active: inhibition [2] 63% | growth inhibition [4] 99%

Cc1cccc(NC(=O)c2ccc(C(=O)NC3CCN(CC4CCCCC4)C3)cc2)c1 (stereo not drawn)
inactive: growth inhibition [1] 3% | inhibition [2] 17% | inhibition [3] -3% | outcome [5] | outcome [6] | outcome [7] | outcome [8]
active: growth inhibition [4] 88%

O=C(N[C@@H]1C[C@H]1c1ccccc1)N(CCCn1ccnc1)Cc1csc(-c2ccc(CNCc3ccccc3)cc2)n1
active: growth inhibition [4] 96%
inactive: growth inhibition [1] 20% | inhibition [2] 6% | inhibition [3] 2% | outcome [5] | outcome [6] | outcome [7] | outcome [8]

Reference: PubChem BioAssay
